ELG1 repair inh – blocks ELG1-dependent DNA repair in HEK293T cells | HEK293T ELG1-luciferase reporter, luminescence, 16 h; DNA damage induced by 5-fluorouridine | Potency, µM (highest dose often 46.1 µM), inactives show top-dose activity change, negative = inhibition, hits mostly inhibitors | 330,000 tested, 2.3% active | AID 504467; also: potency is read from the fitted curve at half-maximal effect; nearly all actives have a fitted effect of over 55% in size
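5-Fluorouridine DNA damage + compound/DMSO, 2,000 cells/well, 16 h, 37 °C/5% CO2. ONE-Glo, 30 min RT, luminescence. Readout = decrease in reporter signal.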
TDP1 cell CPT – DT40-hTDP1 cell growth loss with CPT; chicken DT40 Tdp1-/-;hTDP1 cells + 20 nM CPT, ATP luminescence, 48 h; Potency, µM (series often up to 46.2 µM), inactives show top-dose activity change, negative = growth inhibition, hits mostly inhibitors; 420,000 tested, 12% active; also: potency is read from the fitted curve at half-maximal effect; nearly all actives have a fitted effect of over 55% in size
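Cell growth measured by CellTiter-Glo luminescence after a minimum 48 h, 37 C compound exposure with 20 nM CPT in Tdp1-knockout DT40 cells stably expressing hTDP1, seeded 400/well; qHTS titration format.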
Giardia kill – kills Giardia lamblia. Giardia lamblia trophozoite viability. activity change, % at 7.66 µM, hits read low. 340,000 tested, 0.15% active. AID 540267; in the data active = activity change below about -80%; inconclusive = between about -30% and that limit;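 also: parasites exposed to compound for two days anaerobically before the ATP read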
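Giardia trophozoites, 100 cells per well, were exposed to compounds for 48 hrs at 37 deg C under anaerobic conditions; viability was then read as ATP content by bioluminescence after 15-30 min at room temperature.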
IL1B secr inh – inflammasome signaling inhibition, IL-1 beta readout. THP-1 LPS/ATP IL-1B secretion, AlphaLISA, 16 h; active compounds read low. activity change, % at 57.5 µM. 360,000 tested, 4.7% active; in the data active = activity change below about -50%; inconclusive = mostly about -30% to -49%
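Secreted IL-1B measured by AlphaLISA bead assay after 16 h compound exposure of THP-1 cells; compounds (final up to 57.5 uM) added 1 h before LPS (250 ng/mL) and ATP (1.25 mM) stimulation; lower signal means less secretion.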
DT40 TDP1 no CPT – qHTS for Inhibitors of human tyrosyl-DNA phosphodiesterase 1 (TDP1): qHTS in cells in absence of CPT; 420,000 tested, 15% active; DT40 Tdp1-/- hTDP1 cells, no CPT, ATP luminescence, 48 h; Potency, µM (doses to about 46.2 µM), inactives show at the top dose activity change, negative = growth inhibition, hits mostly inhibitors; also: potency is read from the fitted curve at half-maximal effect; nearly all actives have a fitted effect of over 55% in size
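Chicken DT40 Tdp1-/- cells stably complemented with human TDP1 were seeded at 400 cells/well with DMSO in place of 20 nM camptothecin. After compound pinning, cells grew at least 48 hr at 37 °C; viability read by CellTiter-Glo luminescence.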
TDP1 block – blocks human tyrosyl-DNA phosphodiesterase 1; Q9NUW8; recombinant TDP1, AlphaScreen DNA substrate cleavage; Potency, µM (doses to about 130 µM), inactives show top-dose activity change, negative = inhibition, usual class: inhibitors; 350,000 tested, 0.28% active; also: potency is read from the fitted curve at half-maximal effect; nearly all actives have a fitted effect of over 40% in size
Target sequence (Q9NUW8 whole entry, looked up): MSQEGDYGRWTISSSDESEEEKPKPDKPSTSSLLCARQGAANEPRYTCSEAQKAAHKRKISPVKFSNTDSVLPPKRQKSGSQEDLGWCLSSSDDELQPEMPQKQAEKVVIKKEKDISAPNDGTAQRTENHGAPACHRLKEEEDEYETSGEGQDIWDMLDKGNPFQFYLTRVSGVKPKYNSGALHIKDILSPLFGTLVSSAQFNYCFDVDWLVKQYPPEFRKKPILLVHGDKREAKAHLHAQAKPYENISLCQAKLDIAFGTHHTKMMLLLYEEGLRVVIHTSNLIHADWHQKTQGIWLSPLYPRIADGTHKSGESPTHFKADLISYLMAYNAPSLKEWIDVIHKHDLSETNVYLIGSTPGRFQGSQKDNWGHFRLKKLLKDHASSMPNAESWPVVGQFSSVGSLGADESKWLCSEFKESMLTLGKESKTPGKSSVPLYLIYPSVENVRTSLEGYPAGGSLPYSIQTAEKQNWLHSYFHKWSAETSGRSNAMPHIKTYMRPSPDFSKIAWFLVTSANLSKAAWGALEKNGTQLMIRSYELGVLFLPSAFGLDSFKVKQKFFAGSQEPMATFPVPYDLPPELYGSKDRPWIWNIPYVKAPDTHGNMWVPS
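Steps: enzyme plus compound, 15 min RT; add biotin/phosphotyrosine-FITC oligonucleotide (15 nM final), react 5 min; add donor/acceptor beads (10 ug/ml final), 10 min; read AlphaScreen. Tdp1 at 1 nM final.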
Starred values were filed as active, the others as inactive; ? = inconclusive; / = no result shown; [ ] = remark or other dose. Sampled rows, rich in hits. Any-hit rate of the full collection: about 19%. Unless noted, calls follow the shape of the dose curve; as a rule, active = well fitted curve in the direction sought with a large enough effect; inconclusive = small, poorly fitted or top-dose-only effect, or another doubt; inactive = no such curve, though single readings can be large; an effect the other way counts as inactive or inconclusive. % is scaled to controls: 0 for no effect and ±100 for the full control effect.

SMILES | ELG1 repair inh | TDP1 cell CPT | Giardia kill | IL1B secr inh | DT40 TDP1 no CPT | TDP1 block
CCC(=O)Nc1nnc(SCC(=O)NCC2CCCO2)s1 (stereo not given) | / | -15% | -11 | -6 | 0.29µM* | /
CC(=O)N1c2ccc(S(=O)(=O)NCC3CCC(C(=O)Nc4ccc(C)c(C)c4)CC3)cc2CC1C (stereo not given) | / | 16µM* | / | / | 23µM* | -5%
O=C(c1ccc2c(=O)n(Cc3ccco3)c(=S)[nH]c2c1)N1CCN(Cc2ccc3c(c2)OCO3)CC1 | / | 14µM* | 3 | / | 11µM* | /
Cc1cccc(OCCSc2nc3ccccc3n2CC(=O)O)c1 | -9% | 1% | ? | -16 | -3% | /
C=CCC[C@H](Cc1ccc(F)cc1)C(=O)OC[C@H](Cc1c[nH]c2ccccc12)NC(=O)[C@@H](CC=C)CC(=O)NCCO | 21µM* | ? | 15 | -12 | ? | 3%
CC(=O)N1CCN(C(=S)NCc2ccccc2)CC1 | 1% | -5% | 12 | 31 | -1% | 4%
O=C(Nc1nnc(-c2ccc(Cl)s2)o1)C1CCCCC1 | / | 15µM* | -8 | -13 | ? | /
O=C(Nc1ccc(Cl)c(C(F)(F)F)c1)[C@@H]1CC=C[C@@H]2CCN(C3CCCCC3)C(=O)[C@@H]21 | / | ? | -6 | 30 | 16µM* | /
Cc1ccc(NC(=O)CN2CCC(NC(=O)Cc3ccccc3)CC2)c(C)c1 | -21% | -27% | 1 | 21 | 0% | 5%
COC(=O)c1ccncc1C(=O)Nc1ccc(Oc2ncc(C(F)(F)F)cc2Cl)cc1 | 9% | 2% | -10 | 22 | -17% | /
CC(C)OCCCNC(=O)c1c2c(nc3ccccc13)C(=O)N(C1CCCCC1)C2 | / | -22% | / | / | -23% | 10%
CCCCN(CCCC)c1ccc(Cn2ccc3ccccc32)cc1 | / | 7.9µM* | / | / | 8.9µM* | /
Cc1cc(O)c(C(c2ccccc2)N2CCN(c3ccccc3)CC2)c(=O)n1Cc1ccco1 (stereo not given) | / | ? | / | / | -1% | 8%
COc1ccccc1N1CCN(c2nc3c(S(=O)(=O)c4ccc(C)c(C)c4)nnn3c3ccc(Cl)cc23)CC1 | / | -10% | / | / | -13% | 0%
O=C1CNC(=O)/C1=C/c1ccc(Br)cc1 | 14% | 1% | -17 | -4 | -26% | 4%
COc1ccc(C(=O)CCN(C)C)c2ccccc12 | / | 1.3µM* | / | / | 2.8µM* | /
CC1(C)Cc2c(sc3nc(C4CC4)n(N)c(=O)c23)CO1 | -13% | -20% | 3 | -8 | ? | -1%
Cc1ccc2c(c1)C(=O)N1[C@H]3c4cc(C)ccc4OC[C@@H]3[C@H](c3ccccc3)[C@]1(C)C(=O)N2 | -15% | 12µM* | -5 | -53* | 13µM* | 2%
COc1ccc(F)cc1-c1cc(NC=O)c2ncc(-c3cc(OC)c(OC)c(OC)c3)n2c1 | / | 2.3µM* | / | 121 | 3.3µM* | /
O=C(CCCCCn1c(=O)[nH]c2ccsc2c1=O)NCc1ccccc1 | / | 3% | / | / | -30% | 9%
C/C(=N\NC(=O)c1ccc(NS(=O)(=O)c2cccs2)cc1)c1cccs1 | 0% | 18% | 12 | -52* | -15% | -3%
N=c1oc2ccccc2cc1-c1nc(-c2ccc(Cl)cc2)cs1 | 7% | -6% | -7 | -21 | -26% | 4%
COc1ccc(-c2ccc(F)cc2)cc1C1C2C=CCC(C)C2C(=O)N1Cc1ccccc1 (stereo not given) | / | / | -22 | / | / | 0%
Cc1ccc(OCC(=O)Nc2ccc(CN3CCOCC3)cc2)cc1C | -2% | 3% | -8 | -9 | ? | 5%[56.1 µM]
COc1ccc(CCN(C)CCc2ccc(OC)c(OC)c2)cc1OC | / | ? | -2 | 0 | -19% | 5%[56.1 µM]
SMILES | ELG1 repair inh | TDP1 cell CPT | Giardia kill | IL1B secr inh | DT40 TDP1 no CPT | TDP1 block
O=C(CCCCCNC(=O)N1CCn2c1nc1ccccc12)N[C@@H](C(=O)O)c1ccccc1 | 2% | 6% | 3 | 27 | -5% | /
COc1cc2nc(Nc3ccc(C)c(Cl)c3)nc(N)c2cc1OC | ? | ? | -12 | -94* | ? | /
Cc1cc2c(cc1S(=O)(=O)CCC(=O)Nc1cccc(C(F)(F)F)c1)OCC(=O)N2 | 2% | -6% | 25 | 34 | 16% | 1%
Cc1noc(C)c1-c1ccc2ncnc(NCc3cccn3C)c2c1 | / | / | / | / | / | 6%
COC(=O)c1sc(NC(=O)c2ccco2)nc1C | ? | ? | 6 | 14 | ? | -8%
CCCCCn1ccc(=N)cc1 | ? | 9.2µM* | 11 | -30 | 5.2µM* | 0%
O=C(CSC1=NCCN1)Nc1cccc(C(F)(F)F)c1 | -11% | 21µM* | 14 | -99* | ? | 11%
CC(C)N(Cc1ccccc1)C(=O)CCc1ccccc1 | ? | 15µM* | 6 | -24 | ? | 0%
O=C(NCc1cccs1)C1Cc2c(-c3ccc(Cl)cc3)ccnc2O1 (stereo not given) | / | 1.5µM* | / | 51 | 1.8µM* | /
Cc1ccc(CN(C)c2nc(-c3cccnc3)nc3ccccc23)o1 | 10% | ? | 3 | -28 | 16µM* | 8%
CCc1ccc(NC(=O)CN2C(=O)c3cccc4cccc2c34)cc1 | / | -19% | / | / | -29% | 2%
CCOC(=O)c1cc(-c2ccccc2)sc1NC(=O)COC(=O)c1ccc(Cl)c(S(N)(=O)=O)c1 | -4% | -23% | 9 | 6 | ? | -8%
NCC(c1ccc(Cl)cc1Cl)c1c[nH]c2ccccc12 (stereo not given) | -11% | 18µM* | -4 | -88* | 23µM* | /
CC(=O)c1cccc(NS(=O)(=O)c2cc(-c3cnc(C4CC4)o3)ccc2C)c1 | ? | 5.8µM* | -23 | 40 | 5.2µM* | 6%
COc1ccccc1-c1ccc(/C=C2\C=CC(=O)O2)o1 | ? | 21µM* | -3 | / | ? | /
COc1cccc(C(=O)N(Cc2sccc2C)C2CCS(=O)(=O)C2)c1 (stereo not given) | / | 8% | / | / | -5% | 1%
COc1ccccc1NS(=O)(=O)c1ccc2oc(SCc3ccc(F)cc3)nc2c1 | 13% | 16µM* | -4 | -6 | 16µM* | -3%
COc1cc(-c2noc(C)c2C(=O)NCCc2c[nH]c3ccccc23)cc(OC)c1OC | -2% | ? | -6 | -26 | ? | /
O=[N+]([O-])c1cc([N+](=O)[O-])c(Oc2cc(F)cc(F)c2)cc1NN1CCCCC1 | 27% | 18µM* | -18 | 21 | -24% | 1%
